# Experimental data from PubChem BioAssay (NCI).
# About 83,000 compounds went through this panel and 20% of them were active in at least one assay; those are over-represented in the sample as a whole.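 Each cell line was grown in a 96-well plate and treated with one concentration of compound for 48 hours. Values below 10 were considered active.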 Values without a mark were called inactive. The source made the active and inactive calls.
# Experiments:
# Assay in all cases: NCI-60 one-dose screen, 48 h (100 = growth as untreated, 0 = no growth, -100 = all killed)
# Conditions in all cases: 10 µM unless noted
# SR leukemia = system: SR leukemia
# RPMI-8226 leukemia = system: RPMI-8226 leukemia
# OVCAR-8 ovarian = system: OVCAR-8 ovarian
# OVCAR-5 ovarian = system: OVCAR-5 ovarian
# OVCAR-4 ovarian = system: OVCAR-4 ovarian
# SK-OV-3 ovarian = system: SK-OV-3 ovarian
# IGROV1 ovarian = system: IGROV1 ovarian
# OVCAR-3 ovarian = system: OVCAR-3 ovarian
# HS 578T breast = system: HS 578T breast
# NCI/ADR-RES ovarian = system: NCI/ADR-RES ovarian
# T-47D breast = system: T-47D breast
# MDA-MB-435 melanoma = system: MDA-MB-435 melanoma
# SW-620 colon = system: SW-620 colon
# HCT-116 colon = system: HCT-116 colon
# HCC-2998 colon = system: HCC-2998 colon
# KM12 colon = system: KM12 colon
# MCF7 breast = system: MCF7 breast
# BT-549 breast = system: BT-549 breast
SMILES,growth (SR leukemia) [%],growth (RPMI-8226 leukemia) [%],growth (OVCAR-8 ovarian) [%],growth (OVCAR-5 ovarian) [%],growth (OVCAR-4 ovarian),growth (SK-OV-3 ovarian),growth (IGROV1 ovarian) [%],growth (OVCAR-3 ovarian),growth (HS 578T breast) [%],growth (NCI/ADR-RES ovarian) [%],growth (T-47D breast) [%],growth (MDA-MB-435 melanoma) [%],growth (SW-620 colon) [%],growth (HCT-116 colon),growth (HCC-2998 colon) [%],growth (KM12 colon) [%],growth (MCF7 breast),growth (BT-549 breast) [%]
Cc1nc(O)cc(=O)[nH]1,114,114,105,110,114%,121%,106,115%,91.4,108,113,126,109,113%,110,110,–,–
CCOC(C=O)OCC,89.9,99.1,102,102,114%,106%,108,109%,109,107,–,102,108,105%,99.1,104,95.4%,–
C/C(=N\O)c1ccccn1,94.5,102,97.7,106,97.3%,109%,110,106%,95.5,100,–,94.3,94,111%,109,93.8,–,–
O=C(Oc1ccccc1Cl)c1ccc(Cl)cc1Cl,104,98.9,101,109,109%,99.6%,108,107%,93.8,103,–,95.4,98.9,95.2%,102,87.4,84.6%,–
C/C(=N\Nc1ccc([N+](=O)[O-])cc1[N+](=O)[O-])c1ccc(Br)cc1,84.4,93.1,96.8,123,105%,108%,110,99.7%,104,106,–,98.4,101,102%,99.4,93.3,97.2%,–
CC(CC(CCC(=O)O)(c1ccccc1)c1ccccc1)N(C)C (configuration not stated),98.6,109,94.4,98.4,96.1%,97.6%,107,67.3%,106,108,–,105,109,97.2%,106,109,–,68.1
NNc1ncnc2c1ncn2C1OC(CO)C(O)C1O (configuration not stated),17.5,51.8,25.6,54.7,45%,2.11% (active),66.7,9.24% (active),53,24.3,–,56.4,21.4,4.61% (active),48.9,28.5,6.39% (active),42.3
CCOc1ccc(NC(=S)N2CCC(CCCC3CCN(C(=S)Nc4ccc(OCC)cc4)CC3)CC2)cc1,95.2,65.8,92.2,102,85.1%,91.1%,94.5,79.3%,85.3,94,67.8,90.4,98.3,84.5%,85.6,90.6,–,–
CC(=O)NCNC(C)=O,85.3,97,98,105,110%,113%,113,120%,111,–,108,107,107,104%,113,117,94%,100
COc1cccc(C(=O)O)c1OC,101,101,101,85.9,95%,91.6%,99.4,106%,88.9,99.4,–,90.9,100,103%,98.6,101,87.2%,–
C1C[S+]2CC[S+]1CC2,101,95.1,96,107,115%,100%,106,102%,108,99.3,–,109,101,104%,105,106,103%,97
Cc1[nH]nc(C(N)=O)c1[N+](=O)[O-],84.7,96.3,108,104,122%,101%,115,101%,87.7,102,–,105,91,99.9%,106,103,97.4%,109
CC(=O)NC(O)C(Cl)Cl (configuration not stated),97.2,95.8,96.4,97.2,97.5%,-22.9% (active),107,74.5%,107,98.5,–,103,114,114%,98.4,103,93.7%,85.9
CC(C)C(C)(C)C(=O)C(C)(C)C(C)(C)C,100,96.1,99.1,97.5,117%,82.8%,105,80.3%,93.9,104,–,108,106,97.7%,104,107,97%,82
Oc1ccc(N=Cc2ccc(OCc3ccccc3)cc2)cc1,97.4,96.7,96.3,111,95.2%,112%,108,103%,104,–,103,88.4,96.1,106%,112,92.8,99.1%,84.6
NC(=O)NCCO,96.2,101,99.8,106,110%,110%,105,106%,94.2,97.7,–,101,103,109%,102,101,98.3%,101
O=C(O)C1CSC(c2ccccc2)N1 (configuration not stated),115,107,106,98.2,111%,99.5%,105,104%,88.4,–,101,108,95.2,101%,103,101,91.5%,104
CCCCCC(=O)OCCC1CCCCC1,88.9,103,104,105,101%,106%,108,95.3%,89.7,103,–,100,98.4,89.8%,99.1,101,–,98.7
COC(=O)c1cccc([N+](=O)[O-])c1,99,102,107,111,130%,115%,111,108%,102,102,–,117,105,110%,99.7,103,104%,131
Nc1nc(Cl)cc(Cl)n1,93.6,114,112,103,112%,91.1%,100,111%,113,–,82,111,109,90.1%,114,106,90.3%,102

SMILES,growth (SR leukemia) [%],growth (RPMI-8226 leukemia) [%],growth (OVCAR-8 ovarian) [%],growth (OVCAR-5 ovarian) [%],growth (OVCAR-4 ovarian),growth (SK-OV-3 ovarian),growth (IGROV1 ovarian) [%],growth (OVCAR-3 ovarian),growth (HS 578T breast) [%],growth (NCI/ADR-RES ovarian) [%],growth (T-47D breast) [%],growth (MDA-MB-435 melanoma) [%],growth (SW-620 colon) [%],growth (HCT-116 colon),growth (HCC-2998 colon) [%],growth (KM12 colon) [%],growth (MCF7 breast),growth (BT-549 breast) [%]
COC1OC(C(O)C(O)CO)C(O)C(O)C1O (configuration not stated),97.7,93.3,105,88.7,109%,95.6%,103,109%,109,106,–,105,105,90.5%,107,106,97.1%,–
O=S1(=O)c2ccccc2Oc2ccccc21,101,110,99.6,96.3,100%,104%,105,114%,106,108,–,101,95,102%,106,109,87.8%,113
CCC(C)c1c(N)n(S(=O)(=O)c2ccc(C)cc2)oc1=O (configuration not stated),107,100,96.6,99.1,109%,113%,88.7,118%,130,120,–,107,105,102%,–,104,108%,110
Cc1ccc(C2CCCCC2)cc1Br,91.4,100,98.4,94.3,119%,96.5%,101,104%,96.4,97.7,–,100,99.1,105%,105,94.3,96.9%,–
CC(C)C1CCC(C)C(O)C1 (configuration not stated),96.1,101,99.1,108,108%,106%,104,105%,93.5,103,–,93.5,98,111%,109,97.3,–,–
CC(=O)Oc1c(Cl)cccc1-c1ccccc1,99.9,99.3,100,108,110%,104%,102,103%,90.7,97.3,–,104,96.4,101%,102,104,101%,–
O=S(=O)(O)c1cccnc1,100,66.4,104,119,114%,103%,132,111%,110,–,106,102,98.9,126%,153,101,99.9%,111
CCN(C(C)=O)c1ccc([N+](=O)[O-])cc1,97,93.9,99.2,111,113%,109%,107,107%,99.8,102,–,116,98.2,109%,97.8,103,98.1%,117
CSc1nc2[nH]ncc2c(=O)[nH]1,95,119,106,97.7,123%,107%,112,97.3%,92,99.1,–,103,95.4,98.1%,108,99.9,98.1%,88.9
CN(C)c1ccc(/C=C/C(=O)c2ccc(NC(N)=O)cc2)cc1,61.2,63.8,94.1,99.8,94%,105%,99.7,109%,–,102,82,93.8,–,75.4%,105,98.5,58.4%,91.7
Cn1c(=O)[nH]c2ccccc2c1=O,100,112,103,123,110%,108%,111,112%,–,102,95.2,101,–,103%,112,102,90.2%,91.3
Cc1ccc(C)c2c1CCC2=O,132,84.1,104,95.8,105%,121%,117,96.7%,92.6,–,103,93.3,93.5,93.1%,96.7,100,–,97.6
CCOC(=O)C(C#N)=C1CCN(C)CC1,79.9,102,93,111,119%,118%,96.9,117%,–,115,106,109,97.2,103%,–,97.7,–,103
COC(CCCl)c1ccc(Cl)cc1 (configuration not stated),90.2,100,96.9,96.2,108%,106%,100,109%,–,98.6,98.1,107,100,103%,106,102,99%,102
O=C(O)c1ccccc1Cc1ccc2c(c1)CCCC2,106,108,105,104,111%,111%,99.5,111%,–,115,113,115,99.5,104%,115,113,91.7%,106
O=c1cc(C(F)(F)F)[nH]c(=S)[nH]1,91.7,111,105,102,107%,99.9%,105,120%,–,109,97.7,106,–,112%,117,103,94.9%,122
Nc1cc2c(cc1Cl)C(=O)c1ccccc1C2=O,59.8,51.1,21.7,58.5,9.39% (active),39.1%,35.5,62.3%,–,24.1,35.7,90.1,–,1.71% (active),69,28.8,65.9%,37.9
CC(C)=CCC[C@@H](C)[C@H]1CC[C@@]2(C)C3=C(CC[C@]12C)[C@@]1(C)CC[C@H](O)C(C)(C)[C@@H]1CC3,93.4,102,102,107,105%,108%,115,122%,–,110,92.8,101,99.9,108%,101,109,97.3%,109
O=C1CSc2ccccc2N1,105,95.2,94.9,116,98.9%,112%,105,115%,–,98.8,107,108,99.2,111%,99.6,109,98.5%,117
CN(C)c1ccc(O)c2c1CC1CC3C(N(C)C)C(=O)C(C(N)=O)=C(O)C3(O)C(=O)C1=C2O (configuration not stated),24.1,20.6,38.3,63.4,57.8%,45.2%,38.4,46.6%,48.9,–,50.5,44.8,47.8,34.1%,49.7,50,53.4%,29.2
